RORg inh: qHTS for inhibitors of ROR gamma transcriptional activity; Nuclear receptor ROR-gamma (Mus musculus), P51450; Drosophila S2 Gal4-RORgamma UAS-luciferase reporter, 20 h; Potency, µM (doses to about 53.6 µM), inactives show top-dose activity change, negative = inhibition, usual class: inhibitors; 310,000 compounds, 5.4% hits; AID 2551, 2010; further: on the % scale 0 is the no-effect control and ±100 the full control effect; nearly all actives have a fitted effect of over 60% in size
Target sequence (P51450 whole entry, looked up, the tested form may be a part): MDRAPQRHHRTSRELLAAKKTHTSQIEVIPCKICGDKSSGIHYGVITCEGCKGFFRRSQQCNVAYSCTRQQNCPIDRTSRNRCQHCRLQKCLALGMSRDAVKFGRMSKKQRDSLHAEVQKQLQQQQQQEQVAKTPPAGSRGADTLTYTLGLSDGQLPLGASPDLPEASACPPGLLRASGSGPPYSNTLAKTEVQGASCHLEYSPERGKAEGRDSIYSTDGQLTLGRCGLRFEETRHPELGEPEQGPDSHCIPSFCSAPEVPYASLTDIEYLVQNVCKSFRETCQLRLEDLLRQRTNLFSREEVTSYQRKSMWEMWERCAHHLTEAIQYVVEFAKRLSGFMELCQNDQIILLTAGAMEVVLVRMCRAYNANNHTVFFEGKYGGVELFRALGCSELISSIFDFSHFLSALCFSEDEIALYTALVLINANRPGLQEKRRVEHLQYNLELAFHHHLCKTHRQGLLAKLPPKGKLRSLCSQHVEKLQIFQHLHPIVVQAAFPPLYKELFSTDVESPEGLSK
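Using a luciferase readout, inhibitors were identified by reduced reporter activity in Drosophila cells coexpressing a copper-inducible Gal4–ROR gamma fusion and UAS-driven Photinus luciferase, incubated 20 hr after 700 uM copper sulfate.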
ATXN2 expr inh: Primary qHTS for Inhibitors of ATXN expression; HEK-293 ATXN2-luciferase reporter, luminescence, 24 h; Potency, µM (doses to about 57 µM), without a hit: at the top dose activity change, negative = inhibition, usual class: inhibitors; 360,000 compounds, 0.72% hits; AID 1745845, 2022; further: on the % scale 0 is the no-effect control and ±100 the full control effect; nearly all actives have a fitted effect of over 55% in size
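ATXN2-luciferase reporter cells (luciferase flanked by upstream and downstream ATXN2 gene portions) were treated 24 h at 37 °C with compounds at up to 57 uM. SteadyGlo luminescence gave expression; GF-AFC fluorescence gave viability.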
S2 tox: Viability Counterscreen for Primary qHTS for Inhibitors of ATXN expression; S2 cells (HEK-293 line with an ATXN2-luciferase reporter) viability, CellTiter-Fluor protease fluorescence, 24 h; AID 651635, 2014; 400,000 compounds, 0.49% hits; Potency, µM (doses to about 56.7 µM), hits mostly cytotoxic; further: nearly all actives have a fitted effect of over 40% in size
TGFb inhibitor: qHTS for Inhibitors of TGF-b; HepG2 CAGA-GFP TGF-b/SMAD3 reporter, GFP fluorescence, 18 h; TGF-beta stimulated, 500 pg/mL final; Potency, µM (series often up to 46.1 µM), inactives show at the top dose activity, negative = inhibition, actives largely listed as inhibitors; 410,000 compounds, 1.2% hits; further: on the % scale 0 is the no-effect control and ±100 the full control effect; nearly all actives have a fitted effect of over 65% in size
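Inhibition was scored as loss of TGF-beta-induced (500 pg/mL final, 18 hours, 37 degrees C) GFP in HEPG2 cells carrying a CAGA-GFP reporter, in DMEM with 1% FBS. Well GFP was summed per cell; Activity was normalised to unstimulated and stimulated DMSO wells, then concentration-response fitting.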
VP16 counter: VP16 counterscreen qHTS for inhibitors of ROR gamma transcriptional activity; Potency, µM (titrated, usually from 53.6 µM), for inactives: at the top dose activity, negative = inhibition, hits mostly inhibitors; 310,000 compounds, 3.5% hits; Drosophila S2 Gal4-VP16 UAS-luciferase, luminescence, 20 h; AID 2546, 2010;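 further: Gal4-VP16 expression switched on by copper sulfate through the metallothionein promoter; on the % scale 0 is the no-effect control and ±100 the full control effect; nearly all actives have a fitted effect of over 50% in size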
HepG2 viability: qHTS for Inhibitors of TGF-b: Cytotox Counterscreen; HepG2 CAGA-GFP viability, ATP luminescence, 18 h; Potency, µM (titrated, usually from 46.1 µM), without a hit: at the highest dose activity change, negative = cytotoxicity, actives largely listed as cytotoxic; 410,000 compounds, 0.76% hits; AID 588856, 2011
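CellTiter-Glo luminescence gave cytotoxicity after 18 hours at 37 degrees C. The cells were HepG2 CAGA-GFP in 1% FBS DMEM, stimulated with 500 pg/mL TGF-beta after compound addition. %Activity was normalised to no-cell wells (complete cell-killing) and DMSO (no toxicity), and curves were fitted and classified.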
* hit, by the source's call; i = inactive; ? = inconclusive; . = no result given; ! = not active in a repeat; [ ] = dose if it differs, or a comment. Compounds with a hit are over-represented: about 6.1% of the library has one in this group of screens. The call rests on the fitted dose curve; in most records, active means well fitted curve in the direction sought with a large enough effect; inconclusive means small, poorly fitted or top-dose-only effect, or another doubt; inactive means no such curve, though single readings can be large; an effect the other way counts as inactive or inconclusive. Potency means the concentration at half of the fitted maximal effect.

SMILES	RORg inh	ATXN2 expr inh	S2 tox	TGFb inhibitor	VP16 counter	HepG2 viability
Cc1ccc(C(=O)NNC(=S)Nc2cccc3ccccc23)s1	0.79µM*	37%	i	?	-14%	-3%
CC(C)CNC(=O)c1cn(C2CCN(Cc3nc4ccccc4s3)CC2)nn1	.	.	i	.	.	.
COc1ccc(Cl)cc1-c1cc(C(=O)Nc2ccc(C)c(NS(C)(=O)=O)c2)[nH]n1	.	22µM*	16µM*	?	.	-73%
COc1ccc(OC)c(-c2cc(C(=O)Nc3ccc(C)c(C)c3)no2)c1	.	9%	i	63%	.	-23%
Cn1c(NC(=O)c2ccc(F)cc2)nc2ccccc21	0.45µM*	19%	i	-16%	1.3µM*	-33%
O=C(Nc1ccc(CN2CCCCC2)cc1)Nc1ccc(Br)cc1Cl	23%	14µM*	?	26%	-13%	0%
O=S(=O)(Nc1c(S(=O)(=O)c2ccccc2)c2nc3ccccc3nc2n1C1CCCCC1)c1ccccc1	-8%[10 µM]	-20%	i	?	-19%	-27%
COC(=O)c1cccnc1-n1c(=O)c2cccnc2n(CC(=O)Nc2cccc(C)c2)c1=O	.	-11%	i	8%	.	4%
N#Cc1c(O)c2c(-c3ccc(-c4ccccc4O)cc3)csc2[nH]c1=O	.	-9%	.	.	.	.
O=[N+]([O-])c1ccc(/C=N\O)o1	.	2%	i	.	.	.
COC(=O)C1=C(C)NC(=S)NC1/C=C/c1ccccc1 (stereo not given)	6.3µM*	-16%	i	2%	16µM*	6%
COc1ccc(CNC(=S)Nc2ccc(F)c(Cl)c2)cc1OC	11µM*	-32%	i	?	-8%	-48%
CC(C)c1ccc(-c2nc3ccccc3s2)cc1	?	?	i	-10%	2µM*	-34%
O=C(Nc1nc2n(n1)C(c1ccc(Cl)cc1)CC(c1ccc(Cl)cc1)N2)c1ccco1 (stereo not given)	3.2µM*	-13%	i	?	3.5µM*	-42%
Cc1cc(C)c2sc(NC(=O)C3CC3)nc2c1	6.3µM*	26%	i	2%	-30%	-14%
CCN(CC)S(=O)(=O)c1ccc(C(=O)Nc2nnc(COC)o2)cc1	3.5µM*	19%	i	10%	16µM*	-4%
CC(C)c1ccc(/C=N/Nc2ccc(C(=O)O)cc2)cc1	?	-54%	i	-1%	0.25µM*	3%
Cc1ccc(C)c(CN2C(=O)N(c3cc(Cl)ccc3C)S(=O)(=O)c3ccccc32)c1	.	1%	i	0%	.	3%
COc1ccc(NC(=S)NCC2CCCO2)c(OC)c1 (stereo not given)	-39%	1%	i	0%	1%	-49%
CC1CCC(C(C)C)C(OC(=O)Cn2c(-c3ccc(F)cc3)[n+](C)c3ccccc32)C1 (stereo not given)	?	8.9µM*	?	8.9µM*	7.1µM*	-51%
C[C@@H]1C(=O)OC2C[C@@]34[C@H]5C[C@@H](C(C)(C)C)[C@@]36C(O)C(=O)O[C@H]6O[C@@]4(C(=O)O5)[C@]21O (stereo not given in full)	-21%	.	.	.	-1%	.
Cc1cc(Br)ccc1NC(=O)CNC(=O)Cn1ncc(Cl)c(Cl)c1=O	-30%	4.7µM*	3.4µM*	-11%	?	-9%
O=C(Nc1cccc(C(=O)OCc2cc(=O)n3ccsc3n2)c1)c1ccc(F)cc1	.	1%	i	42%	.	1%
O=C(NNC(=O)c1ccccc1O)c1ccc(Cl)cc1	8.9µM*	-22%	i	-9%	?	-26%
O=C(N/N=C/c1ccc(F)cc1)c1ccc(Br)cc1	?	37%	i	-15%	-1%	4%
SMILES	RORg inh	ATXN2 expr inh	S2 tox	TGFb inhibitor	VP16 counter	HepG2 viability
COc1ccc(NC(=O)[C@@H]2CC=C[C@@H]3CCN(C4CC4)C(=O)[C@@H]32)cc1	.	.	.	22%	.	-35%
COc1cccc(CSc2nc3n(n2)C(c2ccccc2C)C(C(=O)Nc2ccccc2OC)=C(C)N3)c1 (stereo not given)	.	6%	i	-2%	.	-1%
C=C(C)Cn1c(SCC(=O)N/N=C/c2c(O)ccc3ccccc23)nc2ccccc2c1=O	0.63µM*	?	i	?	2.5µM*	-48%
CN(C)CCCN1C(=O)c2cccc3c([N+](=O)[O-])ccc(c23)C1=O	1.4µM*	?	.	?	1.1µM*	-94%
O=C(O)/C=C/C(=O)Nc1cccnc1	-8%	-4%	i	15%	?	33%
COc1cc(=O)n2c(c1C(=O)NCc1ccc3c(c1)OCO3)CCN(C(=O)c1ccc(C)cc1)CC2	.	.	i	.	.	.
COc1ccc(C)cc1NC(=O)CC1NCCNC1=O (stereo not given)	.	13%	i	4%	.	-6%
O=C(Nc1nc(-c2cccs2)cs1)c1ccc(S(=O)(=O)N2CCCCC2)cc1	40%	-26%	i	?	6%	-37%
CCCCNC(=S)N(C)/N=C/c1ccc(F)cc1	11µM*	2%	i	-18%	?	-23%
COc1ccccc1/C=N/NC(=O)C(=O)Nc1ccccc1OC(F)(F)C(F)F	-5%	5%	i	-2%	1%	9%
CCCCS(=O)(=O)c1oc(-c2ccc(F)cc2)nc1S(=O)(=O)c1ccccc1	.	.	.	2.8µM*	.	5.6µM*
COC(=O)c1ccc(C(=O)OC)c(NC(=S)N2CCCC(C)C2)c1 (stereo not given)	7.9µM*	0%	i	13%	7%	10%
COc1ccccc1/C(C)=N/NC(=O)c1nnn(-c2nonc2N)c1C(C)C	7.1µM*	12%	i	1%	-29%	-8%
CC1CCCN(C(=O)N2c3ccccc3Sc3ccccc32)C1 (stereo not given)	-11%	87%	i	4%	1%	-14%
CSc1nn(Cc2cccc(F)c2)c(N(C(C)=O)C(C)=O)c1S(=O)(=O)c1ccccc1	.	?	18µM*	?	.	-52%
CCn1c(=O)cc(C(=O)OC)sc1=Nc1ccc(F)c(F)c1	22µM*	?	?	?	?	-37%
